# Sampled rows, rich in hits. Any-hit rate of the full collection: about 3.2%.
# TWEAK Fn14 block: inhibitors of TWEAK-Fn14 signaling, primary screen, luciferase reporter cells, uHTS; TWEAK-stimulated Fn14 reporter cells, luciferase luminescence, 8 h; inhibition, % at 10 µM; hit rate 2% among 360,000; AID 1159606, 2016; in the data active means inhibition above about 50%
# PAX8 inh HTS: inhibitors of PAX8-driven TPO luciferase reporter, primary screen, RMG-I cells, single concentration | AID 652154, 2013 | inhibition, % at 12.6 µM | SteadyGlo, 24 h | hit rate 1.2% among 360,000;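 active means mean replicate inhibition at least 60% with every replicate also reaching 60%; inconclusive means only one of the two criteria is met; inactive means mean below 60% and not all replicates reaching 60%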;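 further: luciferase light reporting Pax8 driven TPO promoter activity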
# TROY NFkB inh: inhibitors of TROY-driven NF-kB signaling, primary screen, Q293 LMP1-TROYcd cells, NF-kB luciferase, uHTS; Q293 LMP1-TROYcd NF-kB luciferase reporter, 4 h; inhibition, % at 10 µM; hit rate 0.98% among 360,000; AID 1347056, 2019;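 active means compounds whose plate-normalised and pattern-corrected inhibition of the luciferase reporter signal at the single screening dose is 50% or more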
# EWS-Fli inh: EWS/Fli-driven NR0B1 reporter inhibitors, primary screen, A673 cells, NR0B1 luciferase, luminescence, MLPCN library | viability-normalised | inhibition, % at 12.6 µM | hit rate 0.67% among 350,000 | AID 651661, 2012;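 active means mean inhibition of at least 50% after viability correction, with every replicate also passing that limit; inconclusive means mean reaches 50% but only one of two replicates passes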;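 further: firefly luciferase signal divided by Alamar Blue viability fluorescence both relative to DMSO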
# LGR2 antag: inhibitors of bursicon-induced LGR2 CRE-luciferase signal, primary screen, cell-based, HEK293, CRE-luciferase reporter, bursicon stimulation; Drosophila bursicon receptor LGR2 (rickets); inhibition, % at 9.99 µM; hit rate 0.35% among 380,000; bursicon-stimulated, 4 h; AID 720647, 2013;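 active means drop in luminescence signal, shown as inhibition above about 50% in the replicate tests, limit read from the data, passing the limit was not always enough; inconclusive means probably only some replicates passing the limit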;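 further: agonist challenge used bursicon conditioned medium at about half maximal strength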
# EBV LMP1 NFkB: EBV LMP1-driven NF-kappaB luciferase reporter inhibitors, primary screen, cell-based, luminescence, single point. LMP1-induced NF-kappaB luciferase reporter cells. AID 504558, 2011. hit rate 0.69% among 350,000. inhibition, % at 12.5 µM; in the data active means inhibition above about 41%; inconclusive means no clear call, values can overlap the other calls
# A number is an active result; . = inactive; ? = inconclusive; / = no result given.
SMILES,TWEAK Fn14 block,PAX8 inh HTS,TROY NFkB inh,EWS-Fli inh,LGR2 antag,EBV LMP1 NFkB
Cc1ccc(S(=O)(=O)Nc2ccc3c(c2)C(=O)N([C@@H](C)CO)C[C@@H](C)[C@H](CN(C)S(=O)(=O)c2ccc(F)cc2)OCCCC[C@H](C)O3)cc1,/,.,/,.,.,/
O=C(C[C@H]1C[C@H]2c3cc(NC(=O)Nc4ccccc4)ccc3O[C@H]2[C@@H](CO)O1)NC1CCCC1,/,.,/,.,.,/
C[C@@H]1CN([C@@H](C)CO)S(=O)(=O)c2ccc(-c3cccc(C#N)c3)cc2O[C@H]1CN(C)Cc1ccccn1,/,.,/,.,.,/
CCN(CC)S(=O)(=O)c1cccc(NC(=O)COC(=O)c2[nH]c(C)c(C(C)=O)c2C)c1,65,.,.,.,.,.
CC(C)CCCCCCNC(=S)Nc1ccc(S(=O)(=O)N2CCOCC2)cc1,54,.,56,.,51,.
O=C(Nc1ccccc1F)N[C@@H]1CC[C@H](CCNC(=O)C2CCCCC2)O[C@@H]1CO,/,.,/,.,.,/
Cc1ccc(S(=O)(=O)N[C@H]2CC[C@@H](CCNC(=O)C3CCCCC3)O[C@H]2CO)cc1,/,.,/,.,.,/
O=C(COc1ccc(CO)cc1)Nc1ccc(F)cc1,.,/,.,/,/,.
Cc1ccc(-c2noc(-c3cccs3)n2)cc1,.,/,.,.,70,.
O=c1c(Br)c(Br)cnn1-c1ccccc1,93,107,77,?,.,.
O=C(Nc1ccc(N2CCOCC2)cc1)c1ccc2nc(-c3ccco3)c(-c3ccco3)nc2c1,.,/,.,/,/,.
CC(C)(C)c1ccc(C(=O)Nc2sc3c(c2C(=O)O)CCC3)cc1,88,80,62,.,.,.
O=C(CCn1c(=O)[nH]c2ccccc2c1=O)NCCSCc1ccccc1,.,.,.,.,.,.
CC(C)(C)c1ccc(C(=O)Nc2cccc3c(=O)[nH][nH]c(=O)c23)cc1,80.0,.,52.8,/,.,.
CCn1c(SCC(=O)N/N=C/c2c[nH]c3ccccc23)nnc1-c1ccc(C(C)(C)C)cc1,59.7,.,.,.,.,.
COc1ccc(C=O)cc1OS(=O)(=O)c1ccc(NC(C)=O)cc1,.,.,.,.,.,.
CC(C)(C)c1ccc(C(=O)N/C(N)=N/c2nc3ccccc3o2)cc1,.,/,.,/,/,.
COc1ccc2c3c(n(C)c2c1)[C@H](CO)N(C(=O)CN(C)C)CC31CN(C(=O)C2CCC2)C1,/,/,/,.,.,/
COc1ccc(OC)c(NC(=O)CSc2nc3ccccc3c(=O)n2CCNC(C)=O)c1,75.9,.,.,/,/,.
O=C(O)C1CCCN1c1nc(-c2ccc(Cl)c(Cl)c2)cc(C(F)(F)F)n1 (stereo not given),.,77,.,.,.,.
CC(C)NC(=O)N(C)C[C@H]1Oc2cc(C#C[C@@H](C)O)ccc2S(=O)(=O)N([C@@H](C)CO)C[C@H]1C,/,.,/,.,.,/
CC(C)N1CC2=C(OC(N)=C(C#N)C2c2cccnc2)/C(=C/c2cccnc2)C1 (stereo not given),.,.,.,/,/,.
Cc1ccc(S(=O)(=O)N[C@H]2CC[C@@H](CCn3cc(C4CCCCC4)nn3)O[C@@H]2CO)cc1,/,.,/,.,.,/
Cc1ccc(S(=O)(=O)N2[C@@H](c3ccc(C(C)(C)C)cc3)C(C(=O)O)=CC[C@H]2c2cccc(Cl)c2)cc1,50,.,81,.,.,.
O=C(Nc1ccc2c(c1)nc1n2CCSC1)c1ccco1,.,/,.,/,/,45
SMILES,TWEAK Fn14 block,PAX8 inh HTS,TROY NFkB inh,EWS-Fli inh,LGR2 antag,EBV LMP1 NFkB
O=C(N[C@@H]1CC[C@H](CCNS(=O)(=O)c2ccc(Cl)cc2)O[C@@H]1CO)c1cccnc1,/,.,/,.,.,/
CC1CCCN(C(=O)COC(=O)c2n[nH]c3ccccc23)C1 (stereo not given),.,/,.,/,/,61
CC(=O)Nc1ccc2c(c1)C(=O)N(C)[C@@H]1CC[C@@H](CC(=O)NCc3ccccc3)O[C@H]1CO2,/,.,/,.,.,/
C[C@H]1CN([C@@H](C)CO)S(=O)(=O)c2ccc(C#Cc3ccccc3F)cc2O[C@@H]1CN(C)CC1CCOCC1,/,89.9,/,.,.,/
Clc1ccc2nc(-c3ccccc3)cn2c1,60.9,.,.,.,.,.
CO[C@@H]1CN(C)C(=O)c2ccc(NC(=O)C3CC3)cc2OC[C@@H](C)N(Cc2cccnc2)C[C@H]1C,/,.,/,.,.,/
O=C(CSc1cccc[n+]1[O-])NN(c1ccccc1)c1ccccc1,83,.,.,.,.,.
C[C@@H]1CN([C@H](C)CO)C(=O)Cc2cc(NC(=O)Nc3ccc(F)cc3)ccc2O[C@H]1CN(C)Cc1ccc(Cl)c(Cl)c1,/,108.8,/,.,.,/
CCCCNC(=O)C1(C)CCN1C(=O)c1ccccc1Br (stereo not given),.,/,.,.,.,/
O=C(CSc1nc2ccccc2o1)Nc1nc2ccccc2s1,.,/,.,/,/,.
CS(=O)(=O)c1ccc(-c2cn3cc(C(=O)O)ccc3n2)cc1,.,.,.,.,77,.
O=C1/C(=C/c2ccccc2F)SC(=S)N1CC(=O)N1CCCCC1c1cccnc1 (stereo not given),.,100,.,.,.,.
Cn1nc2c3cc(F)ccc3n(Cc3ccc(F)cc3)cc-2c1=O,.,.,.,.,.,.
C=C1C(=O)[C@]23C[C@H]1CC[C@H]2[C@]1(C)[C@@H](O)CC[C@@](C)(C(=O)O)[C@H]1C[C@@H]3O,.,?,.,.,.,/
COc1cc(-c2onc3ccc(Br)cc23)cc(OC)c1OC,.,.,.,56,.,.
C[C@@H]1CCCCO[C@@H](CN(C)C)[C@H](C)CN([C@H](C)CO)C(=O)c2cc(NS(=O)(=O)c3ccc(Cl)cc3)ccc2O1,/,.,/,.,.,/
O=C(C[C@@H]1C=C[C@H](NC(=O)c2ccccc2)[C@H](CO)O1)NCc1ccncn1,/,.,/,.,.,/
Oc1ccc(Cl)cc1Sc1cc(Cl)ccc1O,73,.,62,.,/,.
C[C@H]1CCCCO[C@H](CN(C)Cc2ccccc2)[C@@H](C)CN([C@@H](C)CO)C(=O)c2cc(NC(=O)Nc3ccc(C(F)(F)F)cc3)ccc2O1,/,120,/,.,.,/
O=C(CCCOc1ccccc1)N1CCN(c2ccccc2)CC1,.,/,.,/,.,86

# Screening results from PubChem BioAssay.
